A number with no mark means an inactive call. Records with an inconclusive call do not appear. The source made the active and inactive calls. Calls come from the whole dose curve; as a rule, active = well fitted curve in the direction sought with a large enough effect; inconclusive = small, poorly fitted or top-dose-only effect, or another doubt; inactive = no such curve, though single readings can be large; an effect the other way counts as inactive or inconclusive.
molecular target: Tyrosine-protein phosphatase non-receptor type substrate 1 (Homo sapiens) + Leukocyte surface antigen CD47 (Homo sapiens) (UniProt P78324+Q08722); experiment: CD47-SIRPalpha protein protein interaction - Alpha assay qHTS validation (AID 1347059); conditions: AlphaScreen CD47-His/biotin-SIRPalpha binding, LOPAC; series mostly up to 38.3 µM; activity change, negative = inhibition: at the top concentration;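 note: bead proximity luminescence from CD47 binding SIRPalpha after compound preincubation with SIRPalpha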; note: potency is the fitted concentration of half-maximal effect; for activity change, negative = inhibition: % is set by controls: 0 for no effect and ±100 for the full control effect
Sequence (P78324 whole entry, looked up, the tested form may be a part): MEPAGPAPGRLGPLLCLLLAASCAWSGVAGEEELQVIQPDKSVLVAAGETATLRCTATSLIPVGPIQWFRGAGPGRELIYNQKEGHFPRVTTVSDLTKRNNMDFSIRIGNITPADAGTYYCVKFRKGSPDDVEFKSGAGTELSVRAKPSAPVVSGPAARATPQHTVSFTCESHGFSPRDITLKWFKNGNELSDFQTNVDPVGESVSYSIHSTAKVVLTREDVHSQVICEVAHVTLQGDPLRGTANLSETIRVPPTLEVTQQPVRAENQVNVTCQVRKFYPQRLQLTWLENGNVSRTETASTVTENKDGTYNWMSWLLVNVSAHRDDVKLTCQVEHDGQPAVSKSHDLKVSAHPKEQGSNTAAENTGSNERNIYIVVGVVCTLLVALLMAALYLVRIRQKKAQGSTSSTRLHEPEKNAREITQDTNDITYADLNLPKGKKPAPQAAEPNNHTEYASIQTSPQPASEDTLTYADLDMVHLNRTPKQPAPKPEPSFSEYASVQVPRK
Sequence (Q08722 whole entry, looked up, the tested form may be a part): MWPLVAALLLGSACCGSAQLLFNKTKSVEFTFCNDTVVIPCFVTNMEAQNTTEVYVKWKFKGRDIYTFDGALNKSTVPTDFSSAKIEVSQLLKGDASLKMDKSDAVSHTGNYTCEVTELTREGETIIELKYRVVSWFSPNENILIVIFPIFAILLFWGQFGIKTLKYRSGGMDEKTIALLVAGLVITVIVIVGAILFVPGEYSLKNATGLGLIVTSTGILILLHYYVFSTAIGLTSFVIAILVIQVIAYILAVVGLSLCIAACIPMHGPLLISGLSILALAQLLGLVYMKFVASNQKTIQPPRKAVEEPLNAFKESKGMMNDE
Summary of the method: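 In PBS (pH 7.4) with 0.05% IGEPAL CA-630, compound is preincubated with biotin-Avi-SIRPalpha ectodomain before His-CD47 ectodomain and affinity beads are added. Light-protected room-temperature incubations; AlphaScreen readout.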

| SMILES | Potency | activity change, negative = inhibition |
| --- | --- | --- |
| N[C@@H](Cc1cnc[nH]1)C(=O)O | 13.1 µM (active) |  |
| Nc1cc(Cl)c(NC2=NCCN2)c(Cl)c1 |  | 1.86% |
| O=C1CCC(c2ccc(-n3ccnc3)cc2)=NN1 |  | -5.79% |
| N[C@H](CO)C(=O)O |  | 3.08% |
| CC(=O)O[C@H]1C[C@@H]2CC[C@@H]3[C@H](CC[C@@]4(C)[C@H]3C[C@H]([N+]3(C)CCCCC3)[C@@H]4OC(C)=O)[C@@]2(C)C[C@@H]1[N+]1(C)CCCCC1 |  | 1.9% |
| CC(C)C[C@H]1C(=O)N2CCC[C@H]2[C@]2(O)O[C@](NC(=O)[C@@H]3C=C4c5cccc6[nH]c(Br)c(c56)C[C@H]4N(C)C3)(C(C)C)C(=O)N12 |  | -27.1% |
| C1CCc2nnnn2CC1 |  | -2.91% |
| CC1(C)CCC(NC(=O)[C@@H](N)CCC(=O)O)CC1 |  | 5.09% |
| CNCCC=C1c2ccccc2CCc2ccccc21 |  | -5.38% |
| CC(CCc1ccccc1)NCC(O)c1ccc(O)c(C(N)=O)c1 (stereo not given) |  | 1.92% |
| CNCCC(Oc1ccccc1C)c1ccccc1 (stereo not given) |  | -0.666% |
| CN1C2CCC1CC(OC(=O)c1c[nH]c3ccccc13)C2 (stereo not given) |  | 0.441% |
| CC(C)COC(=O)OCN1C(=O)CN(CCN2CC(=O)N(COC(=O)OCC(C)C)C(=O)C2)CC1=O |  | 9.01% |
| CCCn1c(=O)[nH]c(=O)c2[nH]cnc21 |  | -2.41% |
| C[N+]1(CCCCC[N+]2(C)CCCC2)CCCC1 |  | 0.684% |
| C[C@@H]1C(=O)NC2=Nc3cccc(Cl)c3CN21 |  | 0.46% |
| CCC(NC(C)C)C(O)c1ccc(O)c(O)c1 (stereo not given) |  | 1.6% |
| COc1cc2c(cc1O)CC[C@@H]1[C@@H]2CC[C@]2(C)[C@@H](O)CC[C@@H]12 |  | -10% |
| O=C(O)c1cc2cc(Cc3cccnc3)ccc2o1 |  | 2.54% |
| CC[C@H](C)C(=O)O[C@H]1CCC=C2C=C[C@H](C)[C@H](CC[C@@H]3C[C@@H](O)CC(=O)O3)[C@H]21 |  | 1.27% |
| Oc1ccc(O)cc1 |  | 0.277% |
| CCCC1O[C@@H]2C[C@H]3[C@@H]4CCC5=CC(=O)C=C[C@]5(C)[C@H]4[C@@H](O)C[C@]3(C)[C@]2(C(=O)CO)O1 (stereo not given in full) |  | 3.1% |

molecular target: Parathyroid hormone/parathyroid hormone-related peptide receptor (Homo sapiens) (UniProt Q03431); experiment: qHTS for PTHR1 Agonists: Optimization Screen against the NCGC LOPAC library (AID 1347079); conditions: HEK293 GP2 PTHR1 GloSensor cAMP luminescence, 1 h; series mostly up to 57.1 µM; activation: at the top concentration;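 note: GloSensor cAMP luminescence in HEK-293 GP2 cells expressing human PTHR1 with IBMX; 0% is about no effect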
Sequence (Q03431 whole entry, looked up): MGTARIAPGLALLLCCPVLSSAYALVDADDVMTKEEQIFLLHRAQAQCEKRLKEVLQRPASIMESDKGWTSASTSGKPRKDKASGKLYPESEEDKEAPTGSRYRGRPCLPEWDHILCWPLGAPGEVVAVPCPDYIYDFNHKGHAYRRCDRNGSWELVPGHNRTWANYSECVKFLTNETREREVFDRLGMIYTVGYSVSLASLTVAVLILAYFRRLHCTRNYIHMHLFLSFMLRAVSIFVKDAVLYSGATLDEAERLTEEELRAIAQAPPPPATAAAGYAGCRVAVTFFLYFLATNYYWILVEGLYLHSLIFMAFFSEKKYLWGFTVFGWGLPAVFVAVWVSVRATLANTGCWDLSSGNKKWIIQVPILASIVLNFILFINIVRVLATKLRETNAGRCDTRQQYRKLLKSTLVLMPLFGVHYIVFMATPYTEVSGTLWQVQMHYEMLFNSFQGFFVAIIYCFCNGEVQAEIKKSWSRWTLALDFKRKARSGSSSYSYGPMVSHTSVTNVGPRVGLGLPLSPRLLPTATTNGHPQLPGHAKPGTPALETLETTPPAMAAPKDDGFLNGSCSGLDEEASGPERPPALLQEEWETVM
Summary of the method: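 HEK-293 GP2 cells, PTHR1 + GloSensor cAMP; 3000 cells/well, o/n. Luciferin + IBMX 0.5mM each (stock), 1 hr 37C. Cpd titration, 1 hr 37C. Lum after 15 min RT. Ctrl M-PTH(1-15) top 10uM.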

| SMILES | activation |
| --- | --- |
| N[C@@H](Cc1cnc[nH]1)C(=O)O | 41.3% |
| COc1cc(NS(C)(=O)=O)ccc1Nc1c2ccccc2nc2ccccc12 | -24.2% |
| Nc1cc(Cl)c(NC2=NCCN2)c(Cl)c1 | -18% |
| O=C1CCC(c2ccc(-n3ccnc3)cc2)=NN1 | 17.8% |
| N[C@H](CO)C(=O)O | -27.3% |
| CC(=O)O[C@H]1C[C@@H]2CC[C@@H]3[C@H](CC[C@@]4(C)[C@H]3C[C@H]([N+]3(C)CCCCC3)[C@@H]4OC(C)=O)[C@@]2(C)C[C@@H]1[N+]1(C)CCCCC1 | 43.1% |
| CC(C)C[C@H]1C(=O)N2CCC[C@H]2[C@]2(O)O[C@](NC(=O)[C@@H]3C=C4c5cccc6[nH]c(Br)c(c56)C[C@H]4N(C)C3)(C(C)C)C(=O)N12 | 37.8% |
| CC1(C)CCC(NC(=O)[C@@H](N)CCC(=O)O)CC1 | -16.2% |
| CNCCC=C1c2ccccc2CCc2ccccc21 | -11.4% |
| CC(CCc1ccccc1)NCC(O)c1ccc(O)c(C(N)=O)c1 (stereo not given) | -17.7% |
| CNCCC(Oc1ccccc1C)c1ccccc1 (stereo not given) | 13.2% |
| C[C@]12CC[C@@H]3c4ccc(O)cc4CC[C@H]3[C@@H]1CC[C@@H]2O | -28.2% |
| CN1C2CCC1CC(OC(=O)c1c[nH]c3ccccc13)C2 (stereo not given) | 9.73% |
| CC(C)COC(=O)OCN1C(=O)CN(CCN2CC(=O)N(COC(=O)OCC(C)C)C(=O)C2)CC1=O | -17.9% |
| CCCn1c(=O)[nH]c(=O)c2[nH]cnc21 | 9.2% |
| C[N+]1(CCCCC[N+]2(C)CCCC2)CCCC1 | 15.1% |
| C[C@@H]1C(=O)NC2=Nc3cccc(Cl)c3CN21 | 31.1% |
| COc1cc2c(cc1O)CC[C@@H]1[C@@H]2CC[C@]2(C)[C@@H](O)CC[C@@H]12 | -8.33% |
| O=C(O)c1cc2cc(Cc3cccnc3)ccc2o1 | 2.35% |
| CC[C@H](C)C(=O)O[C@H]1CCC=C2C=C[C@H](C)[C@H](CC[C@@H]3C[C@@H](O)CC(=O)O3)[C@H]21 | -32.1% |
| Oc1ccc(O)cc1 | -6.24% |
| COC(=O)[C@H]1[C@H]2C[C@H]3c4[nH]c5ccccc5c4CCN3C[C@H]2CC[C@@H]1O | 11.8% |
| CCCC1O[C@@H]2C[C@H]3[C@@H]4CCC5=CC(=O)C=C[C@]5(C)[C@H]4[C@@H](O)C[C@]3(C)[C@]2(C(=O)CO)O1 (stereo not given in full) | -2.31% |

— PubChem BioAssay (NCATS)
